Sampled rows, rich in hits. Any-hit rate of the full collection: about 11%.
3T3 cytotox: kills NIH 3T3 cells; NIH 3T3 viability, CellTiter-Glo ATP luminescence, 48-72 h; 4.3% of 94,000 active; AID 1345082; Potency, µM (doses to about 96.7 µM), without a hit: at the highest dose activity change, negative = cytotoxicity, actives largely listed as inhibitors; active = well fitted curve in the direction sought with a large enough effect; inconclusive = small, poorly fitted or top-dose-only effect, or another doubt; inactive = no such curve, though single readings can be large; an effect the other way counts as inactive or inconclusive; note: % is set by controls: 0 for no effect and ±100 for the full control effect; nearly all actives have a fitted effect of over 55% in size
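First NIH 3T3 cells are plated at 400 cells/well; next compound is pinned in; then plates incubate 48 or 72 hr at 37 °C; finally CellTiter-Glo is added and luminescence read after 10 min.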
hNpr1 antagonist: blocks ANP-stimulated signaling of human Npr1 receptor; HEK293 hNpr1 GloSensor cGMP, ANP-stimulated luminescence; 1.6% of 76,000 active; Potency, µM (highest dose often 46.3 µM), for inactives: top-dose activity change, negative = inhibition, hits mostly inhibitors; AID 1347048; P16066; note: % is set by controls: 0 for no effect and ±100 for the full control effect; nearly all actives have a fitted effect of over 60% in size
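Compound pre-incubated 30 min at room temperature on GloSensor-loaded HEK293 cells stably carrying hNpr1 and the pGS-40F cGMP biosensor. Stimulation uses hNppA at 0.1 nM final; luminescence is taken at baseline and 20 min post-agonist.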
Luciferase inh: inhibitors of firefly (Photinus pyralis) luciferase | purified P. pyralis luciferase, luminescence, biochemical | Potency, µM (series often up to 115 µM), hits mostly inhibitors | P08659 | 2.5% of 76,000 active; active = well fitted curve in the direction sought with a large enough effect; inconclusive = small, poorly fitted or top-dose-only effect, or another doubt; inactive = no such curve, though single readings can be large; an effect the other way counts as inactive or inconclusive; note: % is set by controls: 0 for no effect and ±100 for the full control effect; nearly all actives have a fitted effect of over 65% in size
Target sequence (P08659 whole entry, looked up): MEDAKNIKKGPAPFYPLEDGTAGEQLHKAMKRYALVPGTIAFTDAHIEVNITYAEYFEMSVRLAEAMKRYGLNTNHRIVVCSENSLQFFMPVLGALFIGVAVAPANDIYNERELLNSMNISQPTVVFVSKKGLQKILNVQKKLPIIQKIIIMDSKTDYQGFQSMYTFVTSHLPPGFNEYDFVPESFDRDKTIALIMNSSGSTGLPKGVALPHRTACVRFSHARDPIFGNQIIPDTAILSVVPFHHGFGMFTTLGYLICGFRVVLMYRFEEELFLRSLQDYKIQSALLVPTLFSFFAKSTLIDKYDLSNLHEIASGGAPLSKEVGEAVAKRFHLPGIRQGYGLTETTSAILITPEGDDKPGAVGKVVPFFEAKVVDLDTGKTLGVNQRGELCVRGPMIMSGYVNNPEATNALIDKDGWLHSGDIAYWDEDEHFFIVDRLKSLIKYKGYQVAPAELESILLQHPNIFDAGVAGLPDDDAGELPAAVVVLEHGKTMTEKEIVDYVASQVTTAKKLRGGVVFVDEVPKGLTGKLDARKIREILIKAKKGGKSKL
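Luminescence read by CCD imager after adding enzyme (10nM final) to wells holding compound, titrated in qHTS. Substrates 10uM each D-luciferin and ATP; buffer 50mM Tris acetate pH 7.5, 10mM Mg acetate, Tween-20, BSA.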
HEK293 tox: cytotoxic compounds in HEK 293 cells. HEK 293 viability, ATP luminescence (CellTiter-Glo), 48-72 h. Potency, µM (top dose mostly 115 µM), for inactives: top-dose activity change, negative = cytotoxicity, actives largely listed as inhibitors. 6.6% of 94,000 active; active = well fitted curve in the direction sought with a large enough effect; inconclusive = small, poorly fitted or top-dose-only effect, or another doubt; inactive = no such curve, though single readings can be large; an effect the other way counts as inactive or inconclusive; note: % is set by controls: 0 for no effect and ±100 for the full control effect; nearly all actives have a fitted effect of over 60% in size
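Viability of HEK 293 cells, plated at 250 cells/well, was judged by cellular ATP after compound treatment for 48 or 72 hr. Luminescence was imaged 10 min after CellTiter-Glo addition at room temperature.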
Npr1 antag conf: confirmation of human Npr1 natriuretic peptide receptor antagonists. shares compounds with hNpr1 antagonist. Potency, µM (titrated, usually from 57.6 µM), for inactives: at the highest dose activity change, negative = inhibition, most hits filed as inhibitors. 76% of 1,400 active. AID 1347044. HEK293 hNpr1 cGMP GloSensor luminescence, ANP-stimulated; note: nearly all actives have a fitted effect of over 70% in size
NPR2 antag: antagonizes human Npr2, subtype selectivity check. shares compounds with hNpr1 antagonist. HEK293 hNpr2 GloSensor cGMP luminescence, CNP-stimulated. Potency, µM (titrated, usually from 57.6 µM), for the others: at the top dose activity change, negative = inhibition, actives largely listed as inhibitors. 67% of 1,400 active; note: nearly all actives have a fitted effect of over 70% in size
FLuc counter: inhibits firefly luciferase, false Npr1 antagonist flag; purified FLuc enzyme, luminescence, Km substrate; shares compounds with hNpr1 antagonist; AID 1347047; Potency, µM (highest dose often 57.6 µM), for inactives: at the highest dose activity change, negative = inhibition, actives largely listed as inhibitors; 0.7% of 1,400 active; active = well fitted curve in the direction sought with a large enough effect; inconclusive = small, poorly fitted or top-dose-only effect, or another doubt; inactive = no such curve, though single readings can be large; an effect the other way counts as inactive or inconclusive; note: 0% is about no effect
GloSensor cGMP: control cell line activity, Npr1 antagonist counter-screen. HEK293 GloSensor cGMP, SNP-stimulated, luminescence. 69% of 1,400 active. AID 1347051. Potency, µM (top dose mostly 57.6 µM), for inactives: at the top dose activity change, negative = inhibition, actives largely listed as inhibitors. shares compounds with hNpr1 antagonist; note: % is set by controls: 0 for no effect and ±100 for the full control effect; nearly all actives have a fitted effect of over 70% in size
The depositor's hits bear a star; i = inactive; ? = inconclusive; . = no result shown; [ ] = remark or other dose. Unless noted, calls come from the whole dose curve. Potency is the fitted concentration of half-maximal effect.

SMILES	3T3 cytotox	hNpr1 antagonist	Luciferase inh	HEK293 tox	Npr1 antag conf	NPR2 antag	FLuc counter	GloSensor cGMP
Cc1nc(N2CCC(NC(=O)c3nccc4ccccc34)CC2)cc(C(F)(F)F)n1	?	11µM*	i	?	19µM*	17µM*	0%	14µM*
COc1cccc(CC(=O)NC2CCN(c3cc(-c4ccc(Cl)cc4)[nH]n3)CC2)c1	-24%	?	i	-30%	?	?	-3%	?
Cc1nn2c(c1-c1ccccc1Oc1ccccc1)N(C(=O)COc1ccccc1)CCC2	?	?	i	79µM*	31µM*	22µM*	1%[86.2 µM]	?
COc1cccc(NC(=O)N2CCOC(CN(CC(C)C)C(=O)c3cccc(OC)c3)C2)c1 (stereo not drawn)	-36%	-11%	i	?	.	.	.	.
COc1cccc(CCc2ccccc2C(=O)N[C@@H]2COCC[C@H]2O)c1	-3%	1%	i	3%	.	.	.	.
CCN1C(=O)CCC2(C(=O)NCCN3CCOCC3)CCCC=C12 (stereo not drawn)	-3%	-9%	i	-20%	.	.	.	.
Cc1nn2c(c1-c1ccccc1[S+](C)(=O)[O-])N(CCCc1ccccc1)CCC2	?	18µM*	i	?	5.6µM*	25µM*	3%[86.2 µM]	4.4µM*
CNC(=O)CC1CCOC2(CCN(C(=O)Cn3nc(C(F)(F)F)cc3C)CC2)C1 (stereo not drawn)	i	7%	i	-8%	.	.	.	.
CC(C)Oc1ccc(CN2C[C@@H](CO)[C@H](c3ccncc3)C2)cc1	-15%	11µM*	i	40µM*	?	?	1%	27µM*
CCn1ncc(NC(=O)Cn2ncc3cc(-c4cccc(OC)c4)ccc32)n1	-67%	?	?	-57%	.	.	.	.
COc1cc(CNC(=O)c2ccc3c(c2)N(C(=O)c2ccc(F)cc2)CC3)cc(OC)c1	?	?	i	?	22µM*	24µM*	3%	22µM*
COc1ccc(C(=O)N2CCC3(C2)C(=O)N(Cc2ccccc2)c2ccccc23)cc1 (stereo not drawn)	?	5µM*	i	?	17µM*	17µM*	-1%	11µM*
CN1CCN(CCNC(=O)c2cc(-c3ccccc3)cn2C)CC1	-4%	2%	i	-7%	.	.	.	.
CCC1=C(C(=O)OC)C(c2ccc(C)cc2C)N2C(CC(=O)N3CCCCC3C)=CSC2=N1 (stereo not drawn)	?	-12%	i	?	.	.	.	.
CC(C)c1ccc(N2C(=O)[C@@H]3C[C@@H](NC(=O)C4CCN(c5nccc(C(F)(F)F)n5)CC4)CCN3C2=O)cc1	?	?	i	?	?	?	2%	?
CC1=C[C@@H](CNC(=O)CC2(CC(=O)O)CCCC2)[C@H](C(C)C)C[C@H]1Cc1nc2ccccc2n1C	?	1%	i	?	.	.	.	.
CCCCN(C)C(=O)CC1CCN(c2ccnc(OC)n2)CC1	?	11µM*	i	?	17µM*	15µM*	5%	11µM*
CS(=O)(=O)N1CCCN(C(=O)COc2ccccc2)CCNC(=O)CC1c1ccccc1 (stereo not drawn)	-17%	-12%	i	i	.	.	.	.
O=C(c1cccc(F)c1)N1CCC(Cc2nc(-c3ccccc3)no2)CC1	?	6.3µM*	i	?	6.9µM*	9.7µM*	-13%	6.9µM*
NC(=O)Cc1c[nH]c2ncc(-c3ccccc3Oc3ccccc3)cc12	?	25µM*	i	?	35µM*	35µM*	-1%[86.2 µM]	20µM*
Cc1cc(C)c(S(=O)(=O)N2CC(c3nc(-c4ccncc4)no3)C2)c(C)c1	?	14µM*	i	45µM*	24µM*	22µM*	-1%	22µM*
